PubChem BioAssay AID2013 (Sanford-Burnham Center for Chemical Genomics, 2009)
Several values for one entry are separate records, joined by “and”; a condition that tells them apart may be missing. Equal entries are not always repeated. Hit rate of the full screen: of about 290,000 compounds, about 370 (0.13%) were called active. This excerpt belongs to a sample that is enriched for actives. Results with a measured potency or affinity are listed apart. Unmarked numbers belong to inactive results.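 Rule for the calls: active = spots per cell inhibited over 60%, with over 100 cells counted and total cytoplasm intensity under 500,000; inconclusive = wells with under 100 cells, flagged as likely toxic; inactive = the rest.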

What follows are compounds tested against G-protein coupled receptor 55 (Homo sapiens) (UniProt Q9Y2T6) (assay: inhibition of LPI-stimulated GPR55 beta-arrestin translocation – imaging, U2OS, beta-arrestin-GFP, LPI agonist, primary screen (AID 2013;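 note: U2OS cells stably carrying GPR55 and arrestin-GFP stimulated by 5 µM LPI near EC80; imaged beta-arrestin-GFP aggregate spots per cell after agonist stimulation; plate controls were LPI-stimulated DMSO wells for no effect and DMSO wells without LPI for full effect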)). Details: LPI antagonism, at 10 µM, active compounds read high.
Chain of G-protein coupled receptor 55 (Homo sapiens) (Q9Y2T6 whole entry, looked up): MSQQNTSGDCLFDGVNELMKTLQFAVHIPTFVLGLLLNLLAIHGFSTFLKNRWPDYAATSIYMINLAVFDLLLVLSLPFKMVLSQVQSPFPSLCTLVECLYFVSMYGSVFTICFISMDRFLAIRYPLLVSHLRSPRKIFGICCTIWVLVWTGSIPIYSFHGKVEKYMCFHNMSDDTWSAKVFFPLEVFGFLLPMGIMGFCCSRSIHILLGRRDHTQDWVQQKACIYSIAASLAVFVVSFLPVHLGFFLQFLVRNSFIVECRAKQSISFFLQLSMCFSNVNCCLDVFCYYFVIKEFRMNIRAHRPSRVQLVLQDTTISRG

Row | SMILES | inhibition
1 | Nc1c(S(=O)(=O)O)cc(NC(=O)c2ccccc2)c2c1C(=O)c1ccccc1C2=O | 0.8%
2 | CC(Sc1nnc(-c2ccc(OC(F)F)cc2)o1)C(=O)NCC1CCCO1 (configuration not stated) | 17.5%
3 | Cc1cc(F)ccc1NC(=O)C1CCN(S(=O)(=O)c2ccc3c(c2)CCCC(=O)N3)CC1 | 8.1%
4 | Cc1c(-n2c(SC(C)C(=O)NC(N)=O)nc3ccccc3c2=O)c(=O)n(-c2ccccc2)n1C (configuration not stated) | -4.9%
5 | COc1ccccc1NC(=O)CN1CCN(CC(=O)Nc2cc(NC(C)=O)ccc2OC)CC1 | -4.4%
6 | Nc1nc(C23CC4CC(CC(Cl)(C4)C2)C3)cs1 | -9.3%
7 | O=[N+]([O-])c1ccc(N/N=C\c2cccn2-c2ccccc2)nc1 | 89.6% (active)
8 | CN(c1ccc(C(=O)NCCSCc2ccccc2)cc1)S(=O)(=O)c1ccccc1 | -5.5%
9 | c1ccc2c(c1)OCC(c1csc3ncnc(N4CCCCC4)c13)O2 (configuration not stated) | 6%
10 | Cc1ccc(OCc2ccc(C#N)cc2)c(C(=O)c2cc(C#N)c(=O)n(C3CC3)c2)c1 | -4.5%
11 | CCN(CC)S(=O)(=O)c1ccc(NCC2COc3ccccc3O2)c([N+](=O)[O-])c1 (configuration not stated) | 8.6%
12 | Cc1ccc(NC(=O)C2C3C=CC4(O3)C2C(=O)N(CCCN2CCCCC2)C4C(=O)NC2CCCCC2)cc1C (configuration not stated) | 1.2%
13 | O=C1C(=O)c2ccc(-c3ccccc3)cc2-c2ccccc21 | -5.5%
14 | COc1ccccc1NS(=O)(=O)c1cc(N)ccc1N1CCCCC1 | -8.3%
15 | CC(NC(=O)Cn1nc(C(=O)O)c2ccccc2c1=O)C12CC3CC(CC(C3)C1)C2 (configuration not stated) | -2.7%
16 | CC(C(=O)Nc1ccccc1)C(=O)Nc1ccccc1 | -4.5%
17 | Cc1ccc(-c2nc(NCc3ccco3)c3ccccc3n2)cc1 | 7.7%
18 | Cc1cc(C)c(C)c(Oc2ncnc(N)c2[N+](=O)[O-])c1 | 0.6%
19 | O=[N+]([O-])c1ccc(S(=O)(=O)NCCN2CCOCC2)cc1 | 11.3%

Row | SMILES | inhibition
20 | CC(C)(C)SCCNC(=O)/C=C/c1ccccc1 | 2.8%
21 | CSCCNC(=O)c1ccc2nc(C3CCCCC3)oc2c1 | 4.5%
22 | COc1ccc(C2c3ccc(O)cc3Oc3ncn4nc(-c5ccccn5)nc4c32)cc1OC (configuration not stated) | 14.6%
23 | COc1ccccc1N1CCN(C(=O)c2cc3c(s2)CCCCC3)CC1 | 6.6%
24 | C#CCOc1c(Br)cc(/C=N/O)cc1OCC | -2.8%
25 | CC(=O)N1CCN(c2ccc(NC(=O)c3ccc(F)cc3)cc2)CC1 | 4.7%
26 | CCOC(=O)c1c(C)[nH]c(C)c1S(=O)(=O)NCCN1CCN(c2cc(Cl)ccc2C)CC1 | 11.1%
27 | C=CCN(C(=O)CNC(=O)c1ccco1)C(C(=O)NC1CCCCC1)c1ccc(OC)cc1 (configuration not stated) | -13.5%
28 | Cc1cc(C(=O)Cn2nc(C(=O)O)c3ccccc3c2=O)c(C)n1C1CC1 | 3.9%
29 | Cc1ccc(S(=O)(=O)N2CCCCC2)cc1NC(=O)COC(=O)C1CC2C=CC1C2 (configuration not stated) | -2.7%
30 | Cc1ccc(NC(=S)N(CCCN2CCOCC2)Cc2cccs2)c(C)c1 | 25.2%
31 | COc1cccc(N(C(=O)c2cccs2)c2nc3ccccc3s2)c1 | 0.2%
32 | CC/C(=C/c1sc2ccc(C)cc2[n+]1CCO)SC | -7.4%
33 | O=S1(=O)CCC(NC(=S)SCc2ccccc2Br)C1 (configuration not stated) | 8.1%
34 | O=C(Nc1ccc(F)cc1)NC1(C(=O)NCc2ccco2)CCCCC1 | 5.6%
35 | COCCCNC(=O)c1ccc([N+](=O)[O-])c(Cl)c1 | 2.9%
36 | O=C1NN(c2ccccc2)C(=O)/C1=C\c1ccccc1OCC(=O)N1CCOCC1 | 4.6%
37 | O=C(CSc1n[nH]c(-c2cc(Cl)ccc2Cl)n1)NCCN1C(=O)CSC1=O | 2.2%
38 | CC(/C=C\c1cccnc1)=C/C(=O)O | 13.6% and 11.7%

Row | SMILES | inhibition
39 | CC(NC(=O)C12CC3CC(CC(C3)C1)C2)c1ccc2c(c1)OCCO2 (configuration not stated) | 3%
40 | Cc1ccc(N/N=C(\C#N)C(=N)N2CCOCC2)cc1 | 86.4% (active)
41 | C=CCN1C(=O)SC(Cc2cccc(OC)c2O)C1=O (configuration not stated) | -4.5%
42 | COc1ccc(C(=O)Nc2ccc(/C(C)=N/NC(=O)c3ccncc3)cc2)cc1 | 10.6%
43 | Cc1ccc(C(C)C)c(OCC(=O)Nc2cccc(S(=O)(=O)NC3=NCCCCC3)c2)c1 | -2.2%
44 | c1ccc(CN2CCC(Nc3nc(-c4ccccc4)nc4ccccc34)CC2)cc1 | 31%
45 | COc1ccc(C)cc1NC(=O)CCNS(=O)(=O)c1cccc2nonc12 | 6.9%
46 | Cc1cc2c3c(c1)C1(SCC(=O)N1c1ccc(F)cc1)C(=O)N3C(C)(C)CC2C (configuration not stated) | 26.5%
47 | O=C(O)C1C(C(=O)O)C1(c1ccccc1)c1ccccc1 (configuration not stated) | -6.8%
48 | CC(=O)Oc1ccc2c(c1)Oc1cc(OC(C)=O)ccc1C21OC(=O)c2ccccc21 | 9.9%
49 | Cn1cccc1/C=N/N1CCN(Cc2ccccc2Cl)CC1 | -2.2%
50 | CC(C(=O)Nc1ccccc1Oc1ccccc1)c1ccccc1 (configuration not stated) | 83.2% (active)
51 | CCNc1nc2nc3ccc(C)cn3c(=O)c2cc1C(=O)NCC1CCCO1 (configuration not stated) | 7.3%
52 | COc1ccc(NC(=O)N2CCN(c3cccc(C(F)(F)F)c3)CC2)cc1 | 12.5%
53 | Cc1ccc(NC(=S)N(CCCN2CCOCC2)Cc2ccccn2)cc1 | 9.5%
54 | CN1Cc2c(N3CCOCC3)nc3sc(C(=O)c4ccccc4)c(N)c3c2CC1(C)C | 1.2%
55 | O=S(=O)(Nc1ccc(Cc2ccncc2)cc1)c1ccc(Cl)cc1 | -2.3%
56 | COc1ccc2oc(C(=O)OCC(=O)NC(C)c3ccccc3)c(C)c2c1 (configuration not stated) | -1.9%
57 | Cc1cc(C)c(C2C(C#N)=C(N)Oc3n[nH]c(C)c32)cc1CN1CCCC1 (configuration not stated) | 7.5%
